Measured values as given in PubChem BioAssay (NCI).
This is part of a sample that, as a whole, favours compounds with a hit. Of some 83,000 tested, about 20% had one in any assay.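 Growth was measured after 48 h exposure to one concentration of compound in 96-well plates. Values under 10 count as active.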 Active and inactive are the calls of the source.

Legend:
Test in all cases: NCI-60 one-dose screen, 48 h (100 = growth as untreated, 0 = no growth, -100 = all killed)
Details in all cases: 10 µM unless noted
DU-145 prostate = tested on: DU-145 prostate
K-562 leukemia = tested on: K-562 leukemia
MALME-3M melanoma = tested on: MALME-3M melanoma
MDA-MB-231 breast = tested on: MDA-MB-231 breast
RXF 393 renal = tested on: RXF 393 renal
SF-268 CNS = tested on: SF-268 CNS
SF-295 CNS = tested on: SF-295 CNS
SF-539 CNS = tested on: SF-539 CNS
UACC-257 melanoma = tested on: UACC-257 melanoma
M14 melanoma = tested on: M14 melanoma

Measured: growth

Cc1ccc(C)n1-c1ccccc1-n1c(C)ccc1C
inactive: DU-145 prostate 111% | K-562 leukemia 101% | MALME-3M melanoma 120% | MDA-MB-231 breast 90.8% | RXF 393 renal 109% | SF-268 CNS 98.6% | SF-295 CNS 92.9% | SF-539 CNS 104% | UACC-257 melanoma 103% | M14 melanoma 112%

C=C(CBr)[C@@H]1CC[C@]2(C(=O)O)CC[C@]3(C)[C@H](CC[C@@H]4[C@@]5(C)CCC(=O)C(C)(C)[C@@H]5CC[C@]43C)[C@@H]12
inactive: DU-145 prostate 86.1% | K-562 leukemia 50.4% | MALME-3M melanoma 89.4% | MDA-MB-231 breast 81% | RXF 393 renal 85.9% | SF-268 CNS 83.1% | SF-295 CNS 79.2% | SF-539 CNS 99.2% | UACC-257 melanoma 80.2% | M14 melanoma 80%

CCCn1cc2c(=O)nc3sc(Cc4ccccc4)c(C)n3c2n1
inactive: DU-145 prostate 104% | K-562 leukemia 77.5% | MALME-3M melanoma 112% | MDA-MB-231 breast 99.3% | RXF 393 renal 119% | SF-268 CNS 94.8% | SF-295 CNS 120% | SF-539 CNS 99.7% | UACC-257 melanoma 88.3% | M14 melanoma 112%

Ic1ccc(OCCCCn2ccnc2)cc1
active: MALME-3M melanoma 1.9%
inactive: DU-145 prostate 81.2% | K-562 leukemia 37.6% | MDA-MB-231 breast 68.6% | RXF 393 renal 67.1% | SF-268 CNS 83.3% | SF-295 CNS 77.9% | SF-539 CNS 83.8% | UACC-257 melanoma 64.3% | M14 melanoma 49.6%

O=S(=O)(Nc1ccc(F)cc1F)c1ccc(-c2cnc(C3CC3)o2)cc1
inactive: DU-145 prostate 40.7% | K-562 leukemia 18.2% | MALME-3M melanoma 34.8% | MDA-MB-231 breast 53% | SF-268 CNS 44.6% | SF-295 CNS 30.7% | UACC-257 melanoma 64%
active: RXF 393 renal -1.92% | SF-539 CNS 1.19% | M14 melanoma 4.25%

N#CC1=C(N)Oc2c(sc3c(Br)cccc23)C1c1ccc(Cl)cc1 (stereo not given)
active: K-562 leukemia 7.37% | MDA-MB-231 breast 9.21% | RXF 393 renal -18% | SF-295 CNS 6.9% | SF-539 CNS -38.2% | M14 melanoma 1.7%
inactive: DU-145 prostate 20% | MALME-3M melanoma 50.4% | SF-268 CNS 20.2% | UACC-257 melanoma 64%

CCCCCCCC[C@@H]1N[C@@H](C(=O)OC)Cc2c1[nH]c1ccccc21
inactive: DU-145 prostate 106% | K-562 leukemia 88.4% | MALME-3M melanoma 83% | MDA-MB-231 breast 96.2% | RXF 393 renal 96.6% | SF-268 CNS 97.3% | SF-295 CNS 102% | SF-539 CNS 93.7% | UACC-257 melanoma 101% | M14 melanoma 102%

N#Cc1c(-c2ccc(Cl)cc2)nc(NN2C(=O)c3ccccc3C2=O)nc1N1CCOCC1
inactive: DU-145 prostate 107% | K-562 leukemia 97% | MALME-3M melanoma 109% | MDA-MB-231 breast 105% | RXF 393 renal 107% | SF-268 CNS 99.3% | SF-295 CNS 101% | SF-539 CNS 101% | UACC-257 melanoma 108% | M14 melanoma 101%

O=C(Nc1cccc(Cl)c1)Nc1cccc(Cn2c(=O)[nH]c3ccc(Oc4ncccn4)cc3c2=O)c1
inactive: DU-145 prostate 37.3% | K-562 leukemia 26.3% | MALME-3M melanoma 58.9% | MDA-MB-231 breast 53.4% | RXF 393 renal 67.5% | SF-268 CNS 30.8% | SF-295 CNS 36.2% | SF-539 CNS 62.8% | UACC-257 melanoma 23.7% | M14 melanoma 53%

CSc1oc(C)nc1[P+](c1ccccc1)(c1ccccc1)c1ccccc1
inactive: DU-145 prostate 57.6% | K-562 leukemia 31% | MALME-3M melanoma 76.1% | MDA-MB-231 breast 65.4% | RXF 393 renal 75.9% | SF-268 CNS 54.8% | SF-295 CNS 78.3% | SF-539 CNS 79.6% | UACC-257 melanoma 20.5% | M14 melanoma 74.9%

CC1CCN(CCOc2ccc(CNc3ccc4nc(CCC5CCCCC5)[nH]c4c3)cc2)CC1
active: K-562 leukemia -0.866% | MALME-3M melanoma -85.8% | MDA-MB-231 breast 0.0918% | RXF 393 renal 2.71% | SF-295 CNS -45.9% | SF-539 CNS -67.9% | UACC-257 melanoma -72.3% | M14 melanoma -63.1%
inactive: DU-145 prostate 50.9% | SF-268 CNS 57.4%

CCOC(=O)n1cc(-c2nonc2-c2cn(C(=O)OCC)c3ccc(Br)cc23)c2ccccc21
inactive: DU-145 prostate 93.9% | K-562 leukemia 78% | MALME-3M melanoma 83% | MDA-MB-231 breast 74% | RXF 393 renal 94.2% | SF-268 CNS 82% | SF-295 CNS 72.4% | SF-539 CNS 98.4% | UACC-257 melanoma 93.6% | M14 melanoma 78.8%

CS(=O)(=O)Nc1cc(-c2ccc3ncnc(Nc4ccc5c(cnn5Cc5ccc(F)cc5)c4)c3c2)cnc1Cl
active: MALME-3M melanoma -4.18% | RXF 393 renal 9.93%
inactive: DU-145 prostate 62.1% | K-562 leukemia 48.5% | MDA-MB-231 breast 32.9% | SF-268 CNS 14.9% | SF-295 CNS 66.1% | SF-539 CNS 27.5% | UACC-257 melanoma 50% | M14 melanoma 36.8%

CSc1nc(N)c(NS(=O)(=O)c2ccc(C(C)=O)cc2)c(=O)[nH]1
inactive: DU-145 prostate 110% | K-562 leukemia 96% | MALME-3M melanoma 100% | MDA-MB-231 breast 104% | RXF 393 renal 96.9% | SF-268 CNS 99.9% | SF-295 CNS 97.3% | SF-539 CNS 112% | UACC-257 melanoma 105% | M14 melanoma 89.3%

CCOC(=O)c1c(C(=O)c2cn(C)c3ccc(Br)cc23)c(-c2cn(C)c3ccc(Br)cc23)n(NC(=O)OC(C)(C)C)c1C
inactive: DU-145 prostate 97.9% [100 µM] | K-562 leukemia 89.1% [100 µM] | MALME-3M melanoma 32.8% [100 µM] | MDA-MB-231 breast 51.2% [100 µM] | RXF 393 renal 24.2% [100 µM] | SF-268 CNS 82.4% [100 µM] | SF-295 CNS 33% [100 µM] | SF-539 CNS 48.3% [100 µM] | UACC-257 melanoma 94.8% [100 µM] | M14 melanoma 82.7% [100 µM]

C=CCc1c(O)c(C(=O)/C=C/c2ccccc2)c(OC)c2ccoc12
active: RXF 393 renal 7.33%
inactive: DU-145 prostate 63.2% | K-562 leukemia 46.8% | MALME-3M melanoma 79.4% | MDA-MB-231 breast 47.6% | SF-268 CNS 43% | SF-295 CNS 34.5% | SF-539 CNS 24.8% | UACC-257 melanoma 40.6% | M14 melanoma 59.3%

COC(=O)/C=C1/SC(=Nc2cccc(OC)c2)N(CCc2c[nH]c3ccc(O)cc23)C1=O
inactive: DU-145 prostate 33.1% | K-562 leukemia 34.1% | MALME-3M melanoma 79.5% | MDA-MB-231 breast 66.6% | RXF 393 renal 52.6% | SF-268 CNS 67% | SF-295 CNS 81.4% | SF-539 CNS 72.4% | UACC-257 melanoma 57.7% | M14 melanoma 51.3%

Cn1cc(-c2csc(-c3cn(C(=O)OC(C)(C)C)c4ccc(Br)cc34)n2)c2ccnc(Cl)c21
inactive: DU-145 prostate 68.3% | K-562 leukemia 86.9% | MALME-3M melanoma 36.6% | MDA-MB-231 breast 61.2% | RXF 393 renal 78.3% | SF-268 CNS 82.4% | SF-295 CNS 89.9% | SF-539 CNS 55.5% | UACC-257 melanoma 70.3% | M14 melanoma 88.2%

N#Cc1c(-c2ccccc2)[nH]c2ncc(-c3ccccc3)n2c1=O
inactive: DU-145 prostate 99.7% | K-562 leukemia 98.7% | MALME-3M melanoma 91.5% | MDA-MB-231 breast 76.3% | RXF 393 renal 102% | SF-268 CNS 91.7% | SF-295 CNS 78.2% | SF-539 CNS 89.9% | UACC-257 melanoma 94% | M14 melanoma 91.3%

CCn1cc(C(=O)NNC(=S)Nc2ccc(C)cc2)c(=O)c2ccc(C)nc21
inactive: DU-145 prostate 108% | K-562 leukemia 99% | MALME-3M melanoma 103% | MDA-MB-231 breast 93.5% | RXF 393 renal 104% | SF-268 CNS 103% | SF-295 CNS 102% | SF-539 CNS 102% | UACC-257 melanoma 94% | M14 melanoma 113%

COCCNC(=O)Nc1ccc2nc(-c3cccs3)c(-c3cccs3)nc2c1
inactive: DU-145 prostate 96.2% | K-562 leukemia 83.3% | MALME-3M melanoma 94.8% | MDA-MB-231 breast 92.3% | RXF 393 renal 82.5% | SF-268 CNS 102% | SF-295 CNS 78.6% | SF-539 CNS 85.6% | UACC-257 melanoma 103% | M14 melanoma 103%

CCCc1c(OC(=O)c2ccccc2)nc2[nH]c(=O)sc2c1C
inactive: DU-145 prostate 106% | K-562 leukemia 112% | MALME-3M melanoma 95.1% | MDA-MB-231 breast 104% | RXF 393 renal 101% | SF-268 CNS 97.1% | SF-295 CNS 102% | SF-539 CNS 99% | UACC-257 melanoma 98.5% | M14 melanoma 99.4%

Cc1ccc2c(n1)C(=O)C(Br)=C(C1CCCC1)C2=O
inactive: DU-145 prostate 105% | K-562 leukemia 34.3% | MALME-3M melanoma 110% | MDA-MB-231 breast 85.2% | RXF 393 renal 89.3% | SF-268 CNS 96.5% | SF-295 CNS 103% | SF-539 CNS 99.7% | UACC-257 melanoma 99.3% | M14 melanoma 101%

O=C1NC2(Nc3ccccc31)C(=O)Nc1c(Cl)cc(Cl)cc12 (stereo not given)
inactive: DU-145 prostate 117% | K-562 leukemia 99.4% | MALME-3M melanoma 102% | MDA-MB-231 breast 94.9% | RXF 393 renal 115% | SF-268 CNS 96.8% | SF-295 CNS 101% | SF-539 CNS 100% | UACC-257 melanoma 110% | M14 melanoma 101%
